Compound activity from PubChem.
A selection: hits, their analogues and other compounds. The true share with any hit is near 3.7%.
Autofluor counter: counter-screen for toxin protease inhibitors: compound fluorescence; compound autofluorescence counterscreen, microsphere flow cytometry; hits give high values; fluorescence intensity (test concentration not listed); hit rate 3.1% among 360,000; AID 624483; in the data active = fluorescence intensity above about 16000; inconclusive = no clear call, values can overlap the other calls
BoNT-F LC inh: blocks Botulinum neurotoxin F light chain protease; hit rate 0.22% among 360,000; AID 588497; inhibition, % at 10 µM; Multiplex microsphere protease cleavage assay, flow cytometry; in the data active = inhibition above about 35%, passing the limit was not always enough; inconclusive = no clear call, values can overlap the other calls; also: plate controls were buffer without enzyme for full effect and enzyme alone for no effect
BoNT A protease: blocks Botulinum neurotoxin A light chain protease | multiplex microsphere protease substrate cleavage, flow cytometry | inhibition, % at 10 µM | hit rate 0.17% among 360,000; also: plate controls were buffer without enzyme for full effect and enzyme alone for no effect
MazEF act: activators of E. coli MazEF toxin-antitoxin RNase; FAM/BHQ RNA-DNA oligo cleavage fluorescence, 5 h; P0AE70; activation, % at 20 µM; hit rate 0.32% among 350,000; in the data active = activation above about 50%
Target sequence (P0AE70 whole entry, looked up): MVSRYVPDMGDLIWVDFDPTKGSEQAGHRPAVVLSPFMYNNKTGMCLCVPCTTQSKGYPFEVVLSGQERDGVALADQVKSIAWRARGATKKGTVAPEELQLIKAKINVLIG
Anthrax LF inh2: blocks Bacillus anthracis lethal factor protease; hit rate 0.12% among 360,000; inhibition, % at 10 µM; multiplex microsphere protease cleavage assay, LF; also: plate controls were buffer without enzyme for full effect and enzyme alone for no effect
Starred values were filed as active, the others as inactive. Rule as the data show it, unless noted: active = inhibition above about 30%; inconclusive = no clear call, values can overlap the other calls; inactive = below that.

What do the screens show for `CCOC(=O)c1ccccc1NC(=O)c1cc2sccc2n1C`?
Autofluor counter: 22752*; BoNT-F LC inh: 2; BoNT A protease: 2; MazEF act: 2; Anthrax LF inh2: -1

How did OC(c1ccc(OCc2ccccc2)cc1)c1nnc(-c2ccccc2)o1 (centres undefined) do in these assays?
Autofluor counter: 2914; BoNT-F LC inh: -8; BoNT A protease: -1; MazEF act: 96*; Anthrax LF inh2: 0

How did O/N=C/c1ccc2ccccc2n1 do in these assays?
Autofluor counter: 3713; BoNT-F LC inh: 41*; BoNT A protease: -2; MazEF act: -6; Anthrax LF inh2: -10

How did CN(Cc1ccccc1)c1nc2c(c(=O)[nH]c(=O)n2C)n1CCCc1ccccc1 do in these assays?
Autofluor counter: 10168; BoNT-F LC inh: -8; BoNT A protease: 1; MazEF act: 4; Anthrax LF inh2: 0

Results for O=C(Cn1cncn1)N/N=C/c1cccc(Cl)c1 ?
Autofluor counter: 3807; BoNT-F LC inh: inconclusive; BoNT A protease: -1; MazEF act: 3; Anthrax LF inh2: 6

Results for c1coc(CN2CNc3nc4ccccc4n3C2)c1 ?
Autofluor counter: 4172; BoNT-F LC inh: 2; BoNT A protease: 0; MazEF act: -14; Anthrax LF inh2: 5

What do the screens show for `FC(F)(F)c1cccc(CON=C2CCN(c3ncc(C(F)(F)F)cc3Cl)CC2)c1`?
Autofluor counter: 19810*; BoNT-F LC inh: -1; BoNT A protease: 0; MazEF act: -12; Anthrax LF inh2: 1

What do the screens show for `CC1(C)CC(=O)C2=C(C1)OC(N)=C(C#N)C2C1CC=CCC1` (centres undefined)?
Autofluor counter: 22645*; BoNT-F LC inh: -1; BoNT A protease: 3; MazEF act: -15; Anthrax LF inh2: 0

What do the screens show for `Cc1nn(Cc2c(F)c(F)c(F)c(F)c2F)c(C)c1NC(=O)c1cccc(COc2ccccc2Cl)c1`?
Autofluor counter: 20980*; BoNT-F LC inh: 4; BoNT A protease: 3; MazEF act: -10; Anthrax LF inh2: -10

How did CCN1CNC(=S)N(c2cccc(C)c2C)C1 do in these assays?
Autofluor counter: 20115*; BoNT-F LC inh: -3; BoNT A protease: inconclusive; MazEF act: -6; Anthrax LF inh2: -2

Results for CCC(C)NC(=O)c1ccc(COc2ccccc2Cl)cc1 (centres undefined) ?
Autofluor counter: 21804*; BoNT-F LC inh: -10; BoNT A protease: -7; MazEF act: -9; Anthrax LF inh2: 1

What do the screens show for `CC1(C)CC(C#N)(N2CCOCC2)CCO1` (centres undefined)?
Autofluor counter: 19964*; BoNT-F LC inh: 2; BoNT A protease: inconclusive; MazEF act: 2; Anthrax LF inh2: 1

How did COc1ccc(-c2cc(C(=O)N3CCN(c4ccc(F)cc4)CC3)no2)cc1OC do in these assays?
Autofluor counter: 2947; BoNT-F LC inh: 6; BoNT A protease: -2; MazEF act: 10; Anthrax LF inh2: 14

Results for CCOC(=O)C1=C(COC(=O)/C=C/c2cccc(OC)c2)NC(=O)NC1C (centres undefined) ?
Autofluor counter: 4620; BoNT-F LC inh: -6; BoNT A protease: -2; MazEF act: -1; Anthrax LF inh2: -1

Results for Cc1ccc(NC(=O)c2cc3nc(C)cc(C)n3n2)cc1 ?
Autofluor counter: 20310*; BoNT-F LC inh: 2; BoNT A protease: 0; MazEF act: 2; Anthrax LF inh2: -4

What do the screens show for `O=C(CCCn1c(=S)[nH]c2cc3c(cc2c1=O)OCO3)NC1CC1`?
Autofluor counter: 22975*; BoNT-F LC inh: -2; BoNT A protease: -1; MazEF act: 7; Anthrax LF inh2: -1

What do the screens show for `COC(=O)c1ccc2cc(C)cc(C)c2n1`?
Autofluor counter: 5597; BoNT-F LC inh: 4; BoNT A protease: 1; Anthrax LF inh2: 2

Results for CCCc1cc(=O)oc2c(C)c(OC(C)C(=O)NCCN3CCOCC3)ccc12 (centres undefined) ?
Autofluor counter: 6264; BoNT-F LC inh: -8; BoNT A protease: -1; MazEF act: 13; Anthrax LF inh2: -2

Results for COc1ccc(C(C)=O)cc1COC(=O)c1cccc(N(C)C)c1 ?
Autofluor counter: 3334; BoNT-F LC inh: 39*; BoNT A protease: 0; MazEF act: -6; Anthrax LF inh2: -4

What do the screens show for `CN(C)S(=O)(=O)c1ccc(Cl)c(NC(=O)C2CCN(S(=O)(=O)c3cccs3)CC2)c1`?
Autofluor counter: 3045; BoNT-F LC inh: -6; BoNT A protease: 0; MazEF act: 2; Anthrax LF inh2: -2

How did CCOCC(=O)Nc1cc(-c2cn3cccnc3n2)ccc1C do in these assays?
Autofluor counter: 22267*; BoNT-F LC inh: -6; BoNT A protease: inconclusive; MazEF act: 3; Anthrax LF inh2: -2

What do the screens show for `N#Cc1cccnc1N1CCN(C(=O)c2cccs2)CC1`?
Autofluor counter: 4103; BoNT-F LC inh: 25; BoNT A protease: -1; MazEF act: 5; Anthrax LF inh2: 6

Results for COc1ccccc1CNC(=O)CCCN1C(=O)COc2ccc(C)cc21 ?
Autofluor counter: 11784; BoNT-F LC inh: -5; BoNT A protease: 1; MazEF act: 8; Anthrax LF inh2: -4

What do the screens show for `CC1CCCN(C(=O)CCS(=O)(=O)Cc2ccccc2)C1` (centres undefined)?
Autofluor counter: 16402*; BoNT-F LC inh: 2; BoNT A protease: 0; MazEF act: -6; Anthrax LF inh2: -3

What do the screens show for `C[C@@H](c1ccccc1)N1C[C@H](COCc2ccccc2)Oc2cc(N3CC[C@H](N(C)C)C3)ccc2S1(=O)=O`?
Autofluor counter: 5967; BoNT-F LC inh: -12; BoNT A protease: 0; Anthrax LF inh2: -14

Results for COC(=O)[C@H](CC(C)C)NC(=O)N1CCN(c2cccc(C(F)(F)F)c2)CC1 ?
Autofluor counter: 23638*; BoNT-F LC inh: -1; BoNT A protease: -1; MazEF act: -3; Anthrax LF inh2: -1

Results for O=C(CCNC(=O)N1CC(=O)Nc2ccccc21)Nc1cccc(Cl)c1 ?
Autofluor counter: 5767; BoNT-F LC inh: -3; BoNT A protease: 0; MazEF act: 10; Anthrax LF inh2: -2

How did COc1ccc(C2C(=O)N(C3CCCCC3)CC(=O)N2Cc2ccco2)cc1 (centres undefined) do in these assays?
Autofluor counter: 20572*; BoNT-F LC inh: 3; BoNT A protease: inconclusive; MazEF act: 3; Anthrax LF inh2: -5

Results for CC(C)n1c(SCC(=O)N2CCN(C)CC2)nc2c1c(=O)n(C)c(=O)n2C ?
Autofluor counter: 4163; BoNT-F LC inh: 2; BoNT A protease: 3; MazEF act: 7; Anthrax LF inh2: 1

How did C#CCn1c(S(=O)(=O)Cc2ccc(F)cc2)nc(-c2ccccc2)c1-c1ccccc1 do in these assays?
Autofluor counter: 16327*; BoNT-F LC inh: -4; BoNT A protease: 0; MazEF act: 1; Anthrax LF inh2: -5

How did CCNC(=O)CC1C(=O)N(c2ccc(F)cc2)C(=O)N1CCc1ccc(OC)cc1 (centres undefined) do in these assays?
Autofluor counter: 20994*; BoNT-F LC inh: -1; BoNT A protease: -1; MazEF act: -1; Anthrax LF inh2: -1

How did CSc1cnn(-c2ccccc2)c(=O)c1SC do in these assays?
Autofluor counter: 16177*; BoNT-F LC inh: -1; BoNT A protease: -1; MazEF act: 1; Anthrax LF inh2: -9
